D2 PAM-1: Beta-Arrestin HTS for Positive Allosteric Modulators of the Human D2 Dopamine Receptor: Potentiators; potentiation, % (no concentration beside the values); 360,000 tested, 0.23% active; DiscoveRx D2 beta-arrestin cells, luminescence, 90 min; 100% = 57 uM dopamine signal; D(2) dopamine receptor (Homo sapiens), P14416; AID 624464, 2012; in the data active = potentiation above about 50%; inconclusive = mostly about 30% to 49%
Target sequence (P14416 whole entry, looked up): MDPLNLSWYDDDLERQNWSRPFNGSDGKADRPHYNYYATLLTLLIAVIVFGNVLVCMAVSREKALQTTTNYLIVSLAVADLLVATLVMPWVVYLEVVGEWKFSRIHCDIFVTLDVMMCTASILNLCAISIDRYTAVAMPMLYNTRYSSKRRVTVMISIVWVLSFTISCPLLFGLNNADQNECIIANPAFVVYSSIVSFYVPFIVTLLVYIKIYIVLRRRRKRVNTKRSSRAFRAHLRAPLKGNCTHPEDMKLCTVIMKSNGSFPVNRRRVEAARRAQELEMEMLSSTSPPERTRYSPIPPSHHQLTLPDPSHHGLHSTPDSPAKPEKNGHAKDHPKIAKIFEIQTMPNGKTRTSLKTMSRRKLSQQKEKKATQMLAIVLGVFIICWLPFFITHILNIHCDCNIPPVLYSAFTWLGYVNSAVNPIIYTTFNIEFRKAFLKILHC
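D2 cells co-treated with compound plus 50 nM dopamine (EC20) for 90 min at 37 deg C to detect potentiation. Beta-arrestin recruitment was read as enzyme-fragment luminescence after 1 h at ambient temperature. Full response was set by 57 uM dopamine.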
D2 PAM-2: HTS Assay for Positive Allosteric Modulators of the Human D2 Dopamine Receptor: Primary Screen for Potentiators; potentiation, % at 10 µM; 340,000 tested, 0.34% active; AID 485347, 2010; HEK293 T-REx D2, calcium flux, EC20 dopamine potentiation;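 active = potentiation over 3 SD above the plate norm, cut at about 30% in these data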
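Primary screen. Calcium kinetics in induced HEK293 T-REx D2 cells: compound pre-addition 180 s, EC20 dopamine, 180 s more.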
D2 ag-1: HTS Assay for Allosteric Agonists of the Human D2 Dopamine Receptor: Primary Screen for Agonists. activation, % at 2 µM. 340,000 tested, 0.53% active. HEK293 T-REx D2 cells, calcium flux agonist mode. AID 485358, 2010;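 active = activation over 3 SD above normal in the single-dose calcium agonist read, cut at about 30% in these data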
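Tetracycline-induced HEK293 T-REx cells with force-coupled D2 receptor, plated overnight at 30 C, loaded with no-wash calcium dye. After a 10 s baseline, compound was pin-added and calcium flux read kinetically for 180 s; calcium rises flagged agonists.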
D2 ag-2: Beta-Arrestin HTS for Positive Allosteric Modulators of the Human D2 Dopamine Receptor: Agonists; 360,000 tested, 0.084% active; activation, % (test concentration not listed); DiscoveRx PathHunter D2 beta-arrestin, luminescence, 90 min; 100% = 57 uM dopamine signal; D(2) dopamine receptor (Homo sapiens), P14416; in the data active = activation above about 40%; inconclusive = between about 15% and that limit
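Agonist mode: compounds alone added to overnight-plated D2 PathHunter cells for 90 min at 37 C, with 57 uM final dopamine (EC100) defining full response. Beta-arrestin recruitment detected by chemiluminescent reagent, read after 1 h at ambient temperature.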
D2 antagonist: HTS Assay for Allosteric Antagonists of the Human D2 Dopamine Receptor: Primary Screen for Antagonists. D(2) dopamine receptor (Homo sapiens), P14416. 340,000 tested, 2% active. AID 485344, 2010. inhibition, % at 10 µM. HEK293 TREx D2 cells, calcium flux, dopamine EC80; in the data active = inhibition above about 30%; inactive = below that, where a call was filed
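In this primary screen, negative modulation is detected by tracking calcium flux after an EC80 dopamine challenge in inducible HEK293 T-REx D2 cells preexposed to test compound for 180 s.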
Of the large screens only hits and unclear results are named; the others gave an inactive call; ! = not confirmed by another sample. This is a sample that favours compounds with a hit; in the whole collection about 2.4% have one here.

O=C(COC(=O)c1nsc(Cl)c1Cl)NC1CCCCC1	none
CC(=O)N1c2ccccc2CC1C(=O)N1CCN(c2cc(Cl)ccc2C)CC1 (stereo unspecified)	none (no result: D2 PAM-1, D2 ag-2, D2 antagonist)
O=C(Nc1ccc(Cl)cn1)c1cccc(S(=O)(=O)N2CCCC2)c1	none
Cc1cc(C)nc(SCC(=O)N2CCC(C(N)=O)CC2)n1	D2 PAM-2 30.3
Cc1sc(NC(=O)c2ccco2)c(CN2CCCCC2)c1C	none
O=C(NCCc1ccccc1)C1CCN(S(=O)(=O)c2cccc3nsnc23)CC1	none
Cc1ccc(S(=O)(=O)NCCSc2nncn2C)cc1	D2 PAM-2 35
COc1ccccc1N1CCN(CC(=O)Nc2ccc(C)c(F)c2)CC1	none
O=C(OCc1ccccc1)C1=[N+]([O-])OC(C(=O)OCc2ccccc2)C1c1c[nH]c2ccccc12 (stereo unspecified)	D2 PAM-1 62.8
NC(=O)C1CCN(C(=O)CN2CCc3ccccc32)CC1	D2 antagonist 45.3
CC(C)c1ccc2occ(-c3nn[nH]n3)c(=O)c2c1	D2 antagonist 32
N/C(Cc1ccccc1)=N\OC(=O)c1cccc2ccccc12	D2 PAM-1 inconclusive, D2 ag-1 37.0
CCOCCCNCc1ccc(OCCC(C)C)c(OC)c1	D2 antagonist 35
COC(=O)C(C(C)=O)C1=C/C(=N\S(=O)(=O)c2ccc(C)cc2)c2ccccc2C1=O (stereo unspecified)	D2 PAM-1 50.1
CC(O)CNCCOc1ccccc1OCc1ccccc1 (stereo unspecified)	D2 antagonist 45
O=S(=O)(NCCc1cn2ccsc2n1)c1ccc(Cl)cc1	none (no result: D2 PAM-1, D2 ag-2, D2 antagonist)
Cc1ccc(NC(=O)Cn2c(C)cc(C)c(C#N)c2=O)cc1	none (no result: D2 PAM-1, D2 ag-2, D2 antagonist)
CCc1nn(CC(=O)Nc2ccc(NC(C)=O)cc2)c(=O)c2cc3sccc3n12	none (no result: D2 PAM-1, D2 ag-2, D2 antagonist)
COc1ccc(-c2oc3ncn4nc(COc5ccccc5C)nc4c3c2-c2ccc(OC)cc2)cc1	none (no result: D2 PAM-1, D2 ag-2, D2 antagonist)
CN(C)S(=O)(=O)n1cnc([C@H]2c3c(ncn3Cc3ccccc3)C[C@H]3COC(=O)[C@@H]32)c1	none
COc1ccc(-n2ncc(C(=O)NCc3cccs3)c2C2CCN(C(=O)OC(C)(C)C)CC2)cc1	none (no result: D2 PAM-1, D2 ag-2, D2 antagonist)
COc1ccc(N2CC(c3nc(-c4ccccc4C)no3)CC2=O)cc1Cl (stereo unspecified)	none (no result: D2 PAM-1, D2 ag-2, D2 antagonist)
CCOC(=O)N1CCN(C(=O)c2c(O)c3cccc4c3n(c2=O)CC4)CC1	D2 PAM-2 37
O=C(c1cncc(Br)c1)N1CCN(S(=O)(=O)c2ccccc2C(F)(F)F)CC1	D2 antagonist 40
O=[N+]([O-])c1cc2c(cc1CN1CCN(c3ccccc3F)CC1)OCO2	none
N/C(=N\OC(=O)c1ccccc1Cl)c1cccc([N+](=O)[O-])c1	D2 ag-2 59.7
Cc1ccc(C(=O)Nc2c(C)cc(-c3ccccc3)oc2=O)cc1	D2 antagonist 30.9
Cc1cccc2sc(NC(=O)Cn3cccc3)nc12	none
COc1ccc(OC)c(NC(=O)Cn2c(=O)c3cccn3c3ccccc32)c1	none (no result: D2 PAM-1, D2 ag-2, D2 antagonist)
O=C(C1CCN(CC2CC=CCC2)CC1)N(CCc1ccccc1)Cc1ccccc1 (stereo unspecified)	none
COC(=O)c1ccccc1NC(=O)c1ccc(-c2nc(COc3ccccc3)c(C)o2)cc1	none (no result: D2 PAM-1, D2 ag-2, D2 antagonist)
O=C(CN1C(=O)C2C3C=CC(C3)C2C1=O)N1CC(=O)N(CCc2ccccc2)C(=O)C1 (stereo unspecified)	none
COc1cc(O)c(C(CCN2CCOCC2)c2ccc(N(C)C)cc2)c(OC)c1 (stereo unspecified)	none
COc1ccc(-c2nnc(SCCOc3ccccc3C)o2)cc1OC	none (no result: D2 PAM-1, D2 ag-2, D2 antagonist)
COc1ccc(C(=O)/C=C/Nc2ccc([N+](=O)[O-])cc2C)c(OC)c1	none
O=C(Nc1cccc(S(=O)(=O)N2CCCCC2)c1)c1ccc(OCC2CCCO2)cc1 (stereo unspecified)	none
CCCn1c(C)nc2cc(Cl)c(N3CCN(c4nc(-c5ccc(C)cc5)cs4)CC3)cc21	D2 antagonist 40
C/C(=N\Nc1ncnc2sc(C)c(C)c12)c1ccccn1	D2 ag-1 46
Cc1ccccc1-c1noc(-c2ccc(N3CCN(C)CC3)c([N+](=O)[O-])c2)n1	none (no result: D2 PAM-1, D2 ag-2, D2 antagonist)
Cn1cc(/C=N/NC(=O)c2cc3cc(Br)ccc3o2)c2ccccc21	D2 antagonist 66
O=c1c(O)c(-c2cccs2)oc2ccc(Cl)cc12	D2 ag-1 93, D2 antagonist 51
O=C1N/C(=N/Nc2ccccc2)S/C1=C\c1ccccc1	D2 PAM-1 55
CCCCn1cc(S(=O)(=O)c2ccccc2)c(=O)c2cc(F)c(N3CCN(CCC)CC3)cc21	none (no result: D2 PAM-1, D2 ag-2, D2 antagonist)
CCc1ccccc1N(C(=O)c1snc(C(N)=O)c1N)C(C(=O)NCC1CCCO1)c1ccc(C)o1 (stereo unspecified)	D2 antagonist 33
COc1ccccc1N1CCN(S(=O)(=O)c2c(C)[nH]c(C)c2C(=O)N2CCCC2)CC1	D2 antagonist 31
Cc1cc(C)nc(N2CCCC(C(=O)Nc3nnc(C(C)(C)C)s3)C2)n1 (stereo unspecified)	D2 antagonist 48
CC(=O)Nc1ccc(S(=O)(=O)Nc2ccccc2C(=O)N2CCCCC2)cc1	D2 PAM-2 31
CN(C)C1=NC[C@H](Cc2ccccc2)N1CCc1cccc(F)c1	none
CC(C)(C)NC(=O)NC(=O)CN1CCc2ccccc21	none
CCOC(=O)c1c(C)n(C)c2ccc(OC)c(NC(=O)CCN3CCC(Cc4ccccc4)CC3)c12	D2 antagonist 90.8
CCOC(=O)c1cnn(-c2ccc(C(=O)Nc3cc(OC)c(OC)c(OC)c3)cc2)c1N	none (no result: D2 PAM-1, D2 ag-2, D2 antagonist)
COc1cc2c3nnc(-c4ccc(F)cc4)c-3cn(Cc3ccccc3)c2cc1OC	D2 ag-2 50
CSc1cccc(NC(=O)CN(c2cccc(C)c2)S(C)(=O)=O)c1	D2 antagonist 30
CCCCOc1ccc(S(=O)(=O)NCc2csc(-c3ccc(OC)cc3)n2)cc1	none (no result: D2 PAM-1, D2 ag-2, D2 antagonist)
Cc1ccc2nc(NCC(=O)O)nc(-c3ccccc3)c2c1	none
CCCCN(C)CCCNC(=O)c1cn(C)c2ccc(S(=O)(=O)N(C)C3CCCCC3)cc2c1=O	D2 antagonist 34
Cc1oc(-c2cccs2)nc1CN1CCN(C(C)C)C(CCO)C1 (stereo unspecified)	none
CC1(C)CC(=O)c2cc(OCC(=O)NCCCN3CCN(c4ccccc4F)CC3)ccc2O1	D2 ag-1 78, D2 ag-2 inconclusive, D2 antagonist 82
